# Measurements as given in PubChem BioAssay AID463173 (ICCB-Longwood Screening Facility, Harvard Medical School, 2010).
# Screen size: about 52,000 compounds; about 4,300 (8.3%) were called active. Rule as the data show it: active = survival mostly below about 52% (no sharp cut-off); inactive = mostly above about 56%. The list comes from a sample in which actives are over-represented; it also holds similar structures and randomly drawn compounds.
# Tested on: DeltatarO mutant
# Experiment: growth inhibition of S. aureus wild type versus tarO mutant, primary screen, teichoic acid synthesis inhibitors, RN4220, OD600 (AID 463173)
# Details: OD600, 18 h, active compounds read low, screened at 18.75 µg/mL (by protocol)
row,SMILES,survival
1,O=C(Nc1nc2n(n1)C(c1ccc(Cl)cc1)C=C(c1ccccc1)N2)c1ccco1 (stereo unspecified),35% (active)
2,CCCC(C(=O)NC1CCCC1)N(C(=O)Cn1nnc(-c2ccc(C)o2)n1)c1ccccc1 (stereo unspecified),89% (inactive)
3,COc1ccc(-c2nc(C)c(CCNC(=O)c3cccs3)s2)cc1,61% (inactive)
4,COc1cc(NS(=O)(=O)c2ccc3c(c2)CCCN3C(C)=O)cc(OC)c1OC,89% (inactive)
5,CNC(=O)C1CCC(Cn2c(=O)c3sccc3n(CC(=O)Nc3ccccc3)c2=O)CC1 (stereo unspecified),75% (inactive)
6,CCC1CCCCN1S(=O)(=O)c1ccc(NC(=O)c2cc(=O)c3c(C)cc(C)cc3o2)cc1 (stereo unspecified),45% (inactive)
7,Cc1nc2cccnc2n1C1CCN(C(=O)Nc2ccc(Cl)cc2)CC1,81% (inactive)
8,CCOc1ccc(CCNC(=O)c2nnc(Cc3ccc(Cl)cc3Cl)o2)cc1OCC,83% (inactive)
9,O=C(NCCc1ccccc1)c1cc(Sc2ccc(F)cc2F)nc2ccccc12,98% (inactive)
10,Cc1nnc2c(Nc3ccccc3I)nc3nonc3n12,77% (inactive)
11,CC1CCCCN1CCCNC(=O)Cn1ncc2c([nH]c3ccccc32)c1=O (stereo unspecified),124% (inactive)
12,Cc1ccccc1C(=O)Nc1sc2c(c1C(=O)N1CCC(C)CC1)CCCC2,58% (inactive)
13,Cc1ccc(S(=O)(=O)Nc2nc3n(n2)C(c2ccccc2Cl)C=C(c2ccccc2)N3)cc1 (stereo unspecified),37% (active)
14,CC(C)COc1ccc(-c2nnn(CC(=O)N3C(C)CCCC3C)n2)cc1 (stereo unspecified),69% (active)
15,CCOC(=O)c1c(NC(=O)c2ccc(C)c(C)c2)sc2c1CCCCC2,2% (active)
16,CCCn1c(SCC(O)c2cccc(OC)c2)nc2ccccc21 (stereo unspecified),84% (inactive)
17,Cc1ccc(C)c(Cn2nc(-c3cc(C)ccc3C)ccc2=O)c1,44% (inactive)
18,COc1cc(NC(=O)C2CCCN(S(=O)(=O)c3ccc4c(c3)CCCC(=O)N4)C2)cc(OC)c1 (stereo unspecified),94% (inactive)
19,CC(NC(=O)c1ccc2c(c1)N(Cc1ccc(Cl)cc1)C(=O)CS2)c1ccccc1 (stereo unspecified),48% (active)
20,CCc1ccc(NC(=O)N2c3ccccc3Sc3ccccc32)cc1,-2% (active)
21,CCn1c(=O)c2cc(C(=O)Nc3cc(F)ccc3F)sc2c2ccccc21,96% (inactive)

row,SMILES,survival
1,COc1ccc(N2CCN(C(=O)c3ccc4c(c3)N(Cc3ccc(F)cc3)C(=O)c3ccccc3S4=O)CC2)cc1 (stereo unspecified),116% (inactive)
2,CC1CCN(C(=O)Cn2cc(SCc3ccccc3)c3ccccc32)CC1,46% (inactive)
3,CC(C)c1ccc(NS(=O)(=O)c2ccc3[nH]cc(C(=O)N4CCCC4)c(=O)c3c2)cc1,76% (inactive)
4,CCc1ccc(NC(=O)Cn2c(C(=O)OC)cc3oc(C)cc32)cc1,65% (inactive)
5,COCCCNC(=O)CSc1nc2cc(OC)c(OC)cc2c2nc(-c3ccccc3)nn12,78% (inactive)
6,CC(=O)c1ccc(N2CCN(c3ncnc4c3nc3n4CCCC3)CC2)cc1,75% (inactive)
7,Cc1cccn2c(=O)c(C(=O)NCCc3ccccc3)cnc12,58% (inactive)
8,Cc1cc(C)c(/C=C/c2onc(C)c2S(=O)(=O)N2CCC(C(=O)Nc3ccc(Cl)c(C(F)(F)F)c3)CC2)c(C)c1,67% (inactive)
9,COc1ccccc1CNC(=O)c1ccc2c(c1)nc(C)n2-c1cccc(C)c1,74% (inactive)
10,CC1=C(C(=O)Nc2cccnc2)C(c2ccccc2)n2nc(SCc3ccccc3)nc2N1 (stereo unspecified),74% (inactive)
11,CCOc1ccc(CNS(=O)(=O)c2c(C(=O)N3CCC(C)CC3)c(C)n(C)c2C)cc1OC,81% (inactive)
12,CC(C)(C)C(=O)CSc1nc2ccsc2c(=O)n1Cc1ccccc1Cl,77% (inactive)
13,COC(=O)C(C)Sc1nc2c([nH]c3ccccc32)c(=O)n1-c1ccc(OC)cc1 (stereo unspecified),64% (inactive)
14,Cc1oc(C(=O)O)cc1CN1CCCC1,100% (inactive)
15,O=C(CSc1nc2c([nH]c3ccccc32)c(=O)n1-c1ccccc1)Nc1ccccc1F,96% (inactive)
16,CC(=O)Nc1cc(OC(C)=O)c2nonc2c1OC(C)=O,29% (active)
17,Cn1ccc2cc(S(=O)(=O)N3CCC(C(=O)NCCc4ccccc4)CC3)ccc21,89% (inactive)
18,O=C(COc1ccc(S(=O)(=O)NC2CCCCC2)cc1Cl)NCc1ccccn1,104% (inactive)
19,O=C1c2ccccc2-c2nc3ccccc3c(=O)n21,106% (inactive)
20,COc1cc2nc(NCCC(C)C)n3nc(-c4ccccc4)nc3c2cc1OC,49% (inactive)
21,O=C(Nc1ccc(NC(=O)c2ccccc2F)cn1)c1ccco1,82% (inactive)

row,SMILES,survival
1,CN(c1ccccc1)S(=O)(=O)c1ccc(NC(=O)c2nc(S(C)(=O)=O)ncc2Cl)cc1,-1% (active)
2,CC(=O)c1ccc(NC(=O)Nc2ccc3snnc3c2)cc1,50% (inactive)
3,CCOc1ccc(NC(=O)CSc2oc(-c3ccc(F)cc3)nc2S(=O)(=O)c2ccc(C)cc2)cc1,63% (inactive)
4,CCOc1ccc(N(Cc2ccccc2)C(=O)c2nc(SCC)ncc2Cl)cc1,106% (inactive)
5,CCn1cc(CNC(=O)c2cc(-c3ccc(C)cc3)nc3ccc(Br)cc23)c(C)n1,40% (active)
6,Cc1ccc2nc(NC(=O)c3ccc(S(=O)(=O)N4CCCc5ccccc54)cc3)sc2c1,144% (inactive)
7,Cc1cccc(N2CCN(C(=O)C3CCN(S(=O)(=O)c4cn(C)cn4)CC3)CC2)c1C,92% (inactive)
8,Nc1ncnc2nc(SCC(=O)O)[nH]c12,86% (inactive)
9,CC(=O)Nc1c(C)nn(-c2ccccc2)c1N1CCC(C(=O)NCc2ccccc2Cl)CC1,-2% (active)
10,O=C(CCCCn1c(=O)c2ccccc2n(CC(=O)Nc2ccc(F)cc2F)c1=O)NCCc1ccccc1,92% (inactive)
11,Brc1ccc(-c2csc(NN=C3CCCC3)n2)cc1,102% (inactive)
12,CCN1CCN(c2cc(C)c3cc(NC(=O)c4cc(OC)cc(OC)c4)ccc3n2)CC1,47% (active)
13,N#Cc1c(/N=C/c2ccco2)oc(-c2ccccc2)c1-c1ccccc1,98% (inactive)
14,COc1cccc(N2CCN(C(=O)c3cnc4c(-c5ccccc5)c(C)nn4c3C)CC2)c1,87% (inactive)
15,O=C(CCS(=O)(=O)c1nc(-c2cccs2)cc(C(F)(F)F)n1)Nc1ccc(F)c(Cl)c1,67% (inactive)
16,c1ccc(Cn2nnnc2C(c2ccccc2)N2CCN(Cc3ccncc3)CC2)cc1 (stereo unspecified),78% (inactive)
17,Cc1cc(C)cc(OCc2ccc(C(=O)Nc3ccccc3F)o2)c1,45% (inactive)
18,COc1ccc(C(=O)NCCc2nc3ccccc3[nH]2)cc1,127% (inactive)
19,Cc1oc(-c2cccc(Cl)c2)nc1CN1CCCC(C(=O)NCCc2ccc(Cl)cc2)C1 (stereo unspecified),-6% (active)
